The structures appear in SMILES notation. The panel holds about 83,000 compounds, 20% with a hit somewhere; the sample as a whole holds those more often.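 Values shown are percent growth following 48 h exposure of cells in 96-well plates to a single concentration of compound; below 10 was considered active.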 A number with no mark means an inactive call. Calls of active or inactive are those of the source.

In this experiment the test system is KM12 colon. Nature of the experiment: NCI-60 one-dose screen, 48 h (100 = growth as untreated, 0 = no growth, -100 = all killed). The settings on record: 10 µM unless noted. Here is the method:
Growth inhibition of the KM12 human tumor cell line is measured as a screen for anti-cancer activity. Cells are grown in 96 well plates and exposed to the test compound for 48 hours. Compounds are tested at a single concentration, which is 10^-5 M for most compounds. The reported endpoint is percent growth (GI% or GIPRCNT), where numbers from 0 - 100% represent growth inhibition, and numbers from -100% - 0 represent cell death. For example, a value of 40 represents 60% growth inhibition. A value of 0 means no net growth occurred over the course of the experiment. A value of -40 indicates 40% of cells at the beginning of the experiment died by the end of the experiment. A value of -100 means all cells are dead at the end of the experiment.
NCI-60 Human Tumor Cell Lines Screen was performed using the standard one-dose NCI protocol, which is described in more detail at https://dtp.cancer.gov/discovery_development/nci-60/default.htm.
Compounds with GIPRCNT values below 10 were considered active. Activity score was based on GIPRCNT using the following formula: […]
Score is 0 for GIPRCNT values of 100 or above, 50 for GIPRCNT values of 0, and 100 for GIPRCNT values of -100.
For the compound `CCCCCCCCCCCCCCCCOC(=O)c1c(C)[nH]c(/C=C2\N=C(c3ccc[nH]3)C=C2OC)c1C`, the growth is 22.7%.

Take `CC12CCC(/C(=C/NNc3ccc([N+](=O)[O-])cc3[N+](=O)[O-])C1=O)C2(C)C` (stereo not given): the growth was 90.7%.

Consider `CN1C(=O)N(C)C2C1NC(=S)N2/N=C/C=C/c1ccccc1[N+](=O)[O-]` (stereo not given), for which the growth is 26.7%.

For `Cn1c(=O)c2c(c3ccccc31)OC(N)=C(C#N)C21C(=O)c2ccccc2C1=O`, the growth was 95.2%.

As for `C=C1C(=O)O[C@H]2[C@H]1CC/C(COC(=O)/C=C\C(=O)NCc1ccc(Cn3c(=O)sn(-c4ccccc4)c3=O)cc1)=C\CC[C@@]1(C)O[C@@H]21`, the growth is 106%.

As to `COC(=O)Cc1nc(C#N)c(N(C)C)o1`, the growth is 94.7%.

On to `O=C(/C=C/C12c3ccccc3C(c3ccccc31)C1C(=O)NC(=O)C12)c1ccccn1` (stereo not given), for which the growth was 1.06% (active).

Regarding `COc1ccc2c(c1)c(-c1nc(-c3cn(C)c4ncccc34)cs1)cn2CCO`, the growth was 49.5%.

On to `COc1ccc(C2=NN(C(=O)c3cc(OC)c(OC)c(OC)c3)C(c3ccc(N(C)C)cc3)C2)cc1` (stereo not given), for which the growth was 23.3%.

As to `COC(=O)c1c2c(c(C)[n+]([O-])c1C)C(=O)C=CC2=O`, the growth was 4.57% (active).

On to `COc1ccc2c(c1)c(-c1ccc(-c3cn(C)c4ccc(OC)cc34)[nH]1)cn2C`, for which the growth is 9.21% (active).

Consider `CN(C)c1ccc(/C=C/C(=O)c2ccc(Nc3nc(Nc4ccc(F)cc4)nc(Nc4ccc(Cl)cc4)n3)cc2)cc1`, for which the growth is 73.8%.

For the compound `O=C(/C=C/c1ccc(Br)cc1)c1ccc(-n2cc(CN3CCN(c4cc5c(cc4F)c(=O)c(C(=O)O)cn5C4CC4)CC3)nn2)cc1`, the growth is 88.8%.

For `c1ccc(CNc2ccc3nc(CCC4CCCCC4)[nH]c3c2)cc1`, the growth was 66.7%.

For the compound `CCCCCCCCCCCCCCCCCCOc1ccccc1CC(=O)NCC[N+]1(C)CCOCC1`, the growth was 5.07% (active).

As for `CCOC(=O)c1c(-c2ccccc2)n2c(=O)cc(C)c3c(O)c(O)cc1c32`, the growth was 64.3%.

Take `CCCCCCNc1nc(NCCCCCC)c2[nH]c(NCCCCCC)nc2n1`: the growth is 50.8%.

As for `O=C1c2cccnc2C(=O)c2c1c(C(=O)OCCCN1CCCCC1)c1ccccn21`, the growth is -33.2% (active).

On to `COc1ccc(C(c2cc(OC)c(OC)c(OC)c2)N2CCCC2)cc1` (stereo not given), for which the growth is 43.9%.

Take `O=C1NC(=C(Cl)Cl)/C(=N/S(=O)(=O)NCCc2c[nH]c3ccccc23)N1`: the growth is -4.6% (active).

As for `CC1COCC(C)N1C1=C(Cl)C(=O)c2ccccc2C1=O` (stereo not given), the growth was 89%.

Turning to `O=C1CCCc2nc3sc4c(=O)n(-c5ccccc5Cl)nnc4c3cc21`, the growth is 107%.

`Cn1cc(-c2csc(-c3cn(C(=O)OC(C)(C)C)c4ccccc34)n2)c2ccnc(Cl)c21`: the growth was 50.4%.

In the case of `N=C(N)c1ccc(-c2ccc(-c3ccc(F)cc3)s2)s1`, the growth is -76.1% (active).

`COC(=O)/C=C1/SC(=Nc2cccc(Cl)c2)N(CCc2c[nH]c3ccc(O)cc23)C1=O`: the growth is 18.9%.

With `CN(C)c1ccc(-c2cc(-c3ccc(Nc4nc(Nc5ccc(Cl)cc5)nc(Nc5ccc(Cl)cc5)n4)cc3)nc(N)c2C#N)cc1`, the growth was 74.1%.

With `CC1=CCC[C@@H]2C1(C)CC[C@H](C)[C@@]2(C)CC1=CC(=O)C(SC(C)(C)C)=CC1=O` (stereo not given in full), the growth was 93.1%.

Take `CC[C@H](C)[C@H](NC(=O)[C@H](CCCNC(=N)N)NC(=O)[C@H](Cc1c[nH]c2ccccc12)NC(=O)[C@@H](NC(=O)[C@H](CCCCN)NC(=O)[C@H](CCCCN)NC(=O)[C@@H](NC(=O)[C@@H](NC(=O)[C@@H](NC(=O)[C@H](CCCCN)NC(=O)[C@H](Cc1ccccc1)NC(=O)[C@H](CCCCN)NC(=O)[C@H](CCCCN)NC(=O)[C@H](Cc1ccccc1)NC(=O)[C@@H](NC(=O)[C@@H](N)CCCCN)[C@@H](C)CC)[C@@H](C)O)[C@@H](C)CC)[C@@H](C)CC)C(C)C)C(=O)N[C@@H](Cc1ccccc1)C(=O)NCC(=O)N[C@@H](CCCNC(=N)N)C(=O)N[C@@H](Cc1ccccc1)C(N)=O`: the growth was -25.6% (active).

As to `COc1ccc(C2C3=C(COC3=O)N(CCO)c3cc4c(cc32)OCCO4)cc1OC` (stereo not given), the growth is 23.2%.

As for `COc1ccc(NC(=O)c2sc3nc(C)c(C(O)c4ccccc4)cc3c2N)cc1` (stereo not given), the growth was 20.3%.

For `Nc1c(C(=O)O)cc(Cl)cc1[N+](=O)[O-]`, the growth is 105%.

`CCCCCCCCCCCCCCCCCCOc1ccccc1CC(=O)OCC[N+]1(C)CCOCC1`: the growth was 65.8%.

Take `C=CCn1c(SCC(=O)Nc2ccc(C(=O)/C=C/c3ccc(OC)cc3)cc2)nnc1-c1ccccc1`: the growth is 82.6%.

For the compound `O=C1/C(=C/c2cccc([N+](=O)[O-])c2)COc2ccc(O)cc21`, the growth is 15.5%.

Regarding `COc1cc(C(=O)/C=C/c2ccc(N3CCN(C)CC3)cc2)cc(OC)c1OC`, the growth is 99.3%.

As to `O=C(O)c1cn(C2CC2)c2cc(N3CCN(C(=O)N/N=C/c4ccccc4)CC3)c(F)cc2c1=O`, the growth is 94.8%.

Regarding `CCN=C1C=CC(=C(c2ccc(N(C)C)cc2)c2ccc(N(C)C)cc2)c2ccccc21`, the growth was -86.1% (active).

Regarding `COc1cc(OC)cc(C2C(C#N)=C(N)Oc3c2ccc2ccc(O)cc32)c1` (stereo not given), the growth is 5.84% (active).

Consider `CCSC1=CC(=O)c2ccccc2C1=O`, for which the growth is 93.8%.

Turning to `COc1ccc(Cl)cc1Nc1nc(C(F)(F)F)ccc1C(=O)N/N=C/c1ccccc1Cl`, the growth was 7.71% (active).

These data come from PubChem BioAssay (NCI).
